RGS8-Gao: human RGS8-Galphao interaction regulation; P09471; multiplexed bead flow cytometry, RGS8-Galphao binding; actives lie on both sides; response (percent of control binding), % at 10 µM; 220,000 tested, 0.34% active; in the data active = response below about 60% or above about 140%; inactive = in between;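 note: Galphao activated as the GDP aluminium fluoride complex binding bead-coupled RGS8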
GSH fluor: compound fluoresces at 488/530 nm on GSH beads; fluorescence (KMESF) at 10 µM; 190,000 tested, 0.25% active; GSH beads flow cytometry, compound fluorescence 488/530 nm; active compounds read high; in the data active = fluorescence above about 89;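 note: glutathione beads carrying GST-tagged Bcl family fusion proteins plus one bare bead set; values are compound well signal with DMSO vehicle wells as background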
Avidin fluor: compound fluoresces at 488/530 nm on avidin beads | compound fluorescence 488/530 nm, flow cytometry; active compounds read high | 220,000 tested, 0.38% active | AID 1775 | fluorescence (KMESF) at 10 µM; in the data active = fluorescence above about 47
RGS4-Gao reg: human RGS4-Galphao interaction regulation; P09471; binding response (% of control), % at 10 µM; Multiplexed bead flow cytometry, RGS4-Galphao binding; actives lie on both sides; 220,000 tested, 0.33% active; in the data active = binding response below about 49% or above about 150%; inactive = in between;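 note: fluorescent Galphao activated with aluminum fluoride binding bead-coupled RGS4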
RGS7-Gao reg: modulates binding of RGS7 to human Galphao; 220,000 tested, 0.35% active; AID 1439; P09471; Multiplexed bead flow cytometry; actives lie on both sides; binding response (% of control), % at 10 µM; in the data active = binding response below about 49% or above about 150%; inconclusive = no clear call, values can overlap the other calls; inactive = in between;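 note: fluorescent Galphao held in activated GDP-AlF4 state binding bead-coupled RGS7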
RGS16-Gao HTS: RGS16-Galphao interaction regulator (human); bead-based flow cytometry RGS16-Galphao binding, fluorescence; actives lie on both sides; binding response (% of control), % at 10 µM; 220,000 tested, 0.38% active;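 note: Galphao activated by GDP with aluminum fluoride before binding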
RGS-Gao: modulates binding between human RGS4 and Galphao | shares compounds with RGS16-Gao HTS | multiplexed bead flow cytometry, RGS–Galpha-o binding | RGS4–Galpha-o binding response, % at 10 µM | 1,600 tested, 99% active;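 note: fluorescently labeled Galpha-o bound to GDP with aluminium fluoride binding biotinylated RGS beads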
Biotin-avidin: biotin-avidin bead binding disruption counter-screen; 1,700 tested, under 10 active; shares compounds with RGS16-Gao HTS; streptavidin beads, fluorescein-biotin binding, flow cytometry; inhibition, % at 10 µM;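 active = inhibition above 50%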;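 note: median green fluorescence of gated singlet beads compared with DMSO control wells; 0% = DMSO wells and 100% = complete loss of bead fluorescence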
RGS8-Gao single: RGS8-Galphao interaction regulation, single point confirmation | shares compounds with RGS16-Gao HTS | bead-based flow cytometry RGS8-Galphao binding, fluorescence; actives lie on both sides | binding response (% of control), % at 10 µM | 1,700 tested, 3% active | AID 1836; in the data active = binding response below about 72% or above about 130%; inactive = in between;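 note: Galphao activated as GDP AlF4 complex before binding bead RGS8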
RGS7-Gao confirm: confirmation of regulators of human RGS7-Galphao interaction; 1,700 tested, 7.8% active; bead-based flow cytometry RGS7-Galphao binding; actives lie on both sides; response (percent of control binding), % at 10 µM; shares compounds with RGS16-Gao HTS; AID 1837; in the data active = response below about 75% or above about 130%; inactive = in between;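 note: fluorescent Galphao activated with GDP and aluminum fluoride binding bead-coupled RGS7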
RGS16-Gao single: RGS16-Galphao interaction regulation, single point confirmation. shares compounds with RGS16-Gao HTS. AID 1838. bead-based flow cytometry, RGS16-Galphao binding; actives lie on both sides. response (% of control binding), % at 10 µM. 1,700 tested, 4% active; in the data active = response below about 74% or above about 130%; inactive = in between;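 note: Galphao activated as the GDP aluminium fluoride complex binding bead-coupled RGS16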
RGS4-Gao confirm: confirmation of regulators of human RGS4-Galphao interaction; shares compounds with RGS16-Gao HTS; RGS4-Galphao binding, multiplexed bead flow cytometry; actives lie on both sides; binding response (% of control), % at 10 µM; 1,700 tested, 4% active; in the data active = binding response below about 74% or above about 130%; inactive = in between
RGS19-Gao conf: confirmation of regulators of human RGS19-Galphao interaction | AID 1841 | 1,700 tested, 5% active | response (percent of control binding), % at 10 µM | shares compounds with RGS16-Gao HTS | bead-based flow cytometry RGS19-Galphao binding; actives lie on both sides; in the data active = response below about 50% or above about 160%; inactive = in between;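 note: 100% = no compound control and 0% = blank background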
Target sequence (P09471 whole entry, looked up): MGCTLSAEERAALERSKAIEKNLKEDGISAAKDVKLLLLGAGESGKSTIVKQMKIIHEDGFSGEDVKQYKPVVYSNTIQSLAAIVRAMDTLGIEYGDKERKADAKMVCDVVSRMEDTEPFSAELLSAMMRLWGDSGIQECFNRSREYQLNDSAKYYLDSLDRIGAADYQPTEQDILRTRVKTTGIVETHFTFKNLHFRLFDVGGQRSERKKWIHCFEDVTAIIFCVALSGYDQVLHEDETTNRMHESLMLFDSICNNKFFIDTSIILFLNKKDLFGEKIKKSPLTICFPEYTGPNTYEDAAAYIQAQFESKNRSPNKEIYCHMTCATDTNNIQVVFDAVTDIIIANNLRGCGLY
Target sequence (P49795 whole entry, looked up): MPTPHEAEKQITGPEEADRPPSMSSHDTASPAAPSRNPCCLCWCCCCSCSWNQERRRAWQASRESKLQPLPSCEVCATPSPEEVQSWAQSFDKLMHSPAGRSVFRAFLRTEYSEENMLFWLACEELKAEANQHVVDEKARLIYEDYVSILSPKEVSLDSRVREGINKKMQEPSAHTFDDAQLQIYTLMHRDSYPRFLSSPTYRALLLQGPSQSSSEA
Active calls of the source: *; i = inactive; u = inconclusive; x = not tested or not shown; ! = not active in a repeat; [ ] = another dose, or the depositor's remark. Compounds with a hit are over-represented: about 1.2% of the library has one in this group of screens. Unless noted, the rule behind the calls is not given here.

SMILES	RGS8-Gao	GSH fluor	Avidin fluor	RGS4-Gao reg	RGS7-Gao reg	RGS16-Gao HTS	RGS-Gao	Biotin-avidin	RGS8-Gao single	RGS7-Gao confirm	RGS16-Gao single	RGS4-Gao confirm	RGS19-Gao conf
Cc1ccc(NC2=C/C(=N/S(=O)(=O)c3cccs3)c3ccccc3C2=O)cc1C	100	14	3	100	99	96	x	x	x	x	x	x	x
CCc1ccc(C2CC(c3ccco3)=NN2S(C)(=O)=O)cc1 (stereo not given)	x	18	x	x	x	x	x	-1	99	105	98	100	92
COc1cccc(-c2cnc(NCc3cc(Cl)ccc3O)n2C)c1	114	21	55*	117	160*[activator]	145	117*	x	x	x	x	x	x
O=C(OCc1nnc(-c2ccccc2)o1)c1cccnc1Cl	101	13	9	104	100	100	x	x	x	x	x	x	x
CCCCOC(=O)C(NC(=O)c1ccccc1)=C(C)C	5.2*	33	x	-36*	-16*	-33*	x	-2	102	101	105	98	95
COCC(=O)N(C)C1(c2nnnn2CCOC(=O)Nc2ccc(Cl)cc2)CCCCC1	104	12	10	99	u	103	x	x	x	x	x	x	x
CN(C)/C=C/C(=O)c1cnc(-c2ccc(Cl)cc2)s1	7.8*	10	0	3.1*	2.5*	-6.2*	x	0	99	91	99	96	96
Cc1cccc2cc(CN(Cc3ccccc3)C(=O)c3cccc(F)c3)c(Cl)nc12	102	13	16	100	99	100	x	x	x	x	x	x	x
CCCn1c(NCc2c[nH]c3ccccc23)nc2ccccc21	143*[activator]	48	9	104	103	316	104*	0	95	86	92	93	73
CC(C)CN(Cc1cc(=O)oc2cc3c(cc12)CCCC3)CC(C)C	98	x	7	97	u	98	x	x	x	x	x	x	x
COc1ccc(Br)cc1/C=N/Nc1cccc(C(=O)O)c1	99	12	78*	112	172*[activator]	98	112*	1	96	64*	81	79	67
COc1ccc(/C=C2\CCCc3c2nc2ccc(C)cc2c3C(=O)O)cc1O	93	x	3	87	u	86	x	x	x	x	x	x	x
OC12CCCCC1C(c1ccc3c(c1)OCO3)N(Cc1ccccc1F)CC2 (stereo not given)	101	10	130*	113	158*[activator]	106	113*	1	98	102	97	101	96
CCNc1ccc(S(=O)(=O)N(C)C)cc1NCC(=O)Nc1ccc(F)c(Cl)c1	83	7	8	106	101	25*	106*	0	107	105	112	105	112
CCCc1nc2ccc(NC(=O)NCCC(=O)OCC)cc2c(=O)n1Cc1ccc(Cl)cc1	69	16	3	89	85	8.6*	89*	0	103	100	103	102	103
